Test results taken from article PMC8222333, “AsCas12a ultra nuclease facilitates the rapid generation of therapeutic cell medicines”.

Legend:
dAsCas12a WT = dAsCas12a WT (Acidaminococcus sp., UniProt U2UMQ6 1-1307, D908A;E993A;D1235A); test: Spec-seq (native PAGE EMSA with sequencing of bound and unbound); 25 mM Tris-HCl pH 7.4, 150 mM KCl, 5 mM MgCl2, 10% glycerol, 1 mM DTT, 40 ng/uL salmon sperm DNA; 400 nM Cas12a, 480 nM crRNA, 50 nM library, 37 C 1 h; native P; high values mean tight binding
dAsCas12a Ultra = dAsCas12a Ultra (Acidaminococcus sp., UniProt U2UMQ6 1-1307, M537R;F870L;D908A;E993A;D1235A); test: Spec-seq (native PAGE EMSA with sequencing of bound and unbound); 25 mM Tris-HCl pH 7.4, 150 mM KCl, 5 mM MgCl2, 10% glycerol, 1 mM DTT, 40 ng/uL salmon sperm DNA; 400 nM Cas12a, 480 nM crRNA, 50 nM library, 37 C 1 h; native PAGE at room temperature; high values mean tight binding; conditions: protein: recombinant
dAsCas12a E174R = dAsCas12a E174R (Acidaminococcus sp., UniProt U2UMQ6 1-1307, E174R;D908A;E993A;D1235A); test: as above; conditions: protein: recombinant;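 note: relative affinity from the bound to unbound sequence frequency ratio in Spec-seq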
dAsCas12a S542R = dAsCas12a S542R (Acidaminococcus sp., UniProt U2UMQ6 1-1307, S542R;D908A;E993A;D1235A); test: as above; conditions: protein: recombinant;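 note: relative affinity from the bound to unbound sequence frequency ratio in Spec-seq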
dAsCas12a K548R = dAsCas12a K548R (Acidaminococcus sp., UniProt U2UMQ6 1-1307, K548R;D908A;E993A;D1235A); test: as above; conditions: protein: recombinant
d-enCas12a = d-enCas12a (Acidaminococcus sp., UniProt U2UMQ6 1-1307, E174R;S542R;K548R;D908A;E993A;D1235A); test: as above; conditions: protein: recombinant
d-enCas12a-Ultra = d-enCas12a-Ultra (Acidaminococcus sp., UniProt U2UMQ6 1-1307, E174R;S542R;K548R;M537R;F870L;D908A;E993A;D1235A); test: as above; conditions: protein: recombinant;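 note: relative affinity from the bound to unbound sequence frequency ratio in Spec-seq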

| Binder | binding signal (dAsCas12a WT) | binding signal (dAsCas12a Ultra) | binding signal (dAsCas12a E174R) | binding signal (dAsCas12a S542R) | binding signal (dAsCas12a K548R) | binding signal (d-enCas12a) | binding signal (d-enCas12a-Ultra) |
| --- | --- | --- | --- | --- | --- | --- | --- |
| TTTT (dsDNA) DNA 1: GCTATCTAGTGCTCAGTACGCACTGTTTTAGGAAACTTCTGGCAGGACCAGGTCATGAGATCGGAAGAGCACACGTCTGAACTCCAGTCA DNA 2: TGACTGGAGTTCAGACGTGTGCTCTTCCGATCTCATGACCTGGTCCTGCCAGAAGTTTCCTAAAACAGTGCGTACTGAGCACTAGATAGC RNA: AAUUUCUACUCUUGUAGAUAGGAAACUUCUGGCAGGACC | -5.51 lnKA | -3.17 lnKA | -2.29 lnKA | -2.76 lnKA | -4.73 lnKA | -0.44 lnKA | -0.171 lnKA |
| ATTA (dsDNA) DNA 1: GCTATCTAGTGCTCAGTACGCACTGATTAAGGAAACTTCTGGCAGGACCAGGTCATGAGATCGGAAGAGCACACGTCTGAACTCCAGTCA DNA 2: TGACTGGAGTTCAGACGTGTGCTCTTCCGATCTCATGACCTGGTCCTGCCAGAAGTTTCCTTAATCAGTGCGTACTGAGCACTAGATAGC RNA: AAUUUCUACUCUUGUAGAUAGGAAACUUCUGGCAGGACC | -6.74 lnKA | -4.56 lnKA | -2.6 lnKA | -4.16 lnKA | -5.45 lnKA | -0.456 lnKA | -0.172 lnKA |
| ACTG (dsDNA) DNA 1: GCTATCTAGTGCTCAGTACGCACTGACTGAGGAAACTTCTGGCAGGACCAGGTCATGAGATCGGAAGAGCACACGTCTGAACTCCAGTCA DNA 2: TGACTGGAGTTCAGACGTGTGCTCTTCCGATCTCATGACCTGGTCCTGCCAGAAGTTTCCTCAGTCAGTGCGTACTGAGCACTAGATAGC RNA: AAUUUCUACUCUUGUAGAUAGGAAACUUCUGGCAGGACC |  | -7.71 lnKA | -7.65 lnKA | -7.86 lnKA |  | -5.67 lnKA | -2.87 lnKA |
| AATT (dsDNA) DNA 1: GCTATCTAGTGCTCAGTACGCACTGAATTAGGAAACTTCTGGCAGGACCAGGTCATGAGATCGGAAGAGCACACGTCTGAACTCCAGTCA DNA 2: TGACTGGAGTTCAGACGTGTGCTCTTCCGATCTCATGACCTGGTCCTGCCAGAAGTTTCCTAATTCAGTGCGTACTGAGCACTAGATAGC RNA: AAUUUCUACUCUUGUAGAUAGGAAACUUCUGGCAGGACC |  | -8.59 lnKA | -8.34 lnKA | -8.01 lnKA |  | -5.1 lnKA | -2.64 lnKA |
| ATTG (dsDNA) DNA 1: GCTATCTAGTGCTCAGTACGCACTGATTGAGGAAACTTCTGGCAGGACCAGGTCATGAGATCGGAAGAGCACACGTCTGAACTCCAGTCA DNA 2: TGACTGGAGTTCAGACGTGTGCTCTTCCGATCTCATGACCTGGTCCTGCCAGAAGTTTCCTCAATCAGTGCGTACTGAGCACTAGATAGC RNA: AAUUUCUACUCUUGUAGAUAGGAAACUUCUGGCAGGACC | -7.65 lnKA | -5.43 lnKA | -4.83 lnKA | -4.9 lnKA | -6.23 lnKA | -1.2 lnKA | -0.339 lnKA |
| ATTC (dsDNA) DNA 1: GCTATCTAGTGCTCAGTACGCACTGATTCAGGAAACTTCTGGCAGGACCAGGTCATGAGATCGGAAGAGCACACGTCTGAACTCCAGTCA DNA 2: TGACTGGAGTTCAGACGTGTGCTCTTCCGATCTCATGACCTGGTCCTGCCAGAAGTTTCCTGAATCAGTGCGTACTGAGCACTAGATAGC RNA: AAUUUCUACUCUUGUAGAUAGGAAACUUCUGGCAGGACC | -6.67 lnKA | -4.57 lnKA | -3.93 lnKA | -4.41 lnKA | -5.19 lnKA | -0.519 lnKA | -0.186 lnKA |
